Measured values published in the supplement of paper PMC12632987.

T1: USP38, Q8NB14
T1 chain: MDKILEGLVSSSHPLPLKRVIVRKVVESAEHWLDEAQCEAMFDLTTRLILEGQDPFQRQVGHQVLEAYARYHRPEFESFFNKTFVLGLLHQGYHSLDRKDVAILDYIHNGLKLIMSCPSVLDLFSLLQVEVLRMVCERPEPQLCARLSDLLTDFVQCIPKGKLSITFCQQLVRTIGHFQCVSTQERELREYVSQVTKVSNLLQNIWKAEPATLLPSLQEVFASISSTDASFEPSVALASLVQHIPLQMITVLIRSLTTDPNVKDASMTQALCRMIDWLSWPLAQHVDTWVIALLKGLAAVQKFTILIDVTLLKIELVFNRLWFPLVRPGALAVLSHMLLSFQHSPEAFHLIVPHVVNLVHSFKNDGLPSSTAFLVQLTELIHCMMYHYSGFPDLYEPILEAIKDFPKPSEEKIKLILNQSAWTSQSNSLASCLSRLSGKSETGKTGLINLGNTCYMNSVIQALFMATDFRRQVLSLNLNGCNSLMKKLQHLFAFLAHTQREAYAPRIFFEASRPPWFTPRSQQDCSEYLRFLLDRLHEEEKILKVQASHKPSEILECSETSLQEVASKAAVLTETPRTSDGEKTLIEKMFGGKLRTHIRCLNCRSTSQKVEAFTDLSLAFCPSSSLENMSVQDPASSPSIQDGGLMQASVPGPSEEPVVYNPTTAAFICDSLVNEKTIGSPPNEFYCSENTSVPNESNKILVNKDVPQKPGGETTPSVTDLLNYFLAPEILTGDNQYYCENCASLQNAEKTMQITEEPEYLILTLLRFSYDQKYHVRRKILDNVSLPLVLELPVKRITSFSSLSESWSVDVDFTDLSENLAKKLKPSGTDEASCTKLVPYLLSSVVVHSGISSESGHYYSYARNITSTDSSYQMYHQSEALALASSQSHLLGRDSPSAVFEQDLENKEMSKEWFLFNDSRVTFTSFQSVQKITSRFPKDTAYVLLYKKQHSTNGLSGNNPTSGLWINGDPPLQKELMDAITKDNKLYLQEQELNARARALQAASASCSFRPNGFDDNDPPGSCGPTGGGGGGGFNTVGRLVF


Biological target: T1, USP38, Q8NB14
Assay: median log2 fold change of GCK-ALFA target abundance (FLAG IP / Myc IP barcode read proportion) (log2 ratio); each designed protein is fused to an ALFA-tag nanobody in HEK293 cells to bring the named protein to FLAG-tagged glucokinase (GCK); Myc marks an untargeted standard; higher = target protein stabilised (more abundant)
Conditions: target protein: 3xFLAG-MCP-GCK-ALFA reporter; HEK293 landing pad (RPLP)
How it was run: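 Binders fused to an ALFA nanobody were recombined as a library into HEK293 landing-pad cells, which were induced with 2 μg mL^−1 doxycycline and then transfected to express a FLAG-tagged target and a Myc-tagged standard. After 48 h, circular RNA barcodes recovered by anti-FLAG and anti-Myc immunoprecipitation of lysates were reverse transcribed, amplified and sequenced. Each binder's target abundance is the median log2 ratio of FLAG to Myc barcode read proportions, from barcodes present at ≥10^−7 in both replicates, binders carrying ≥3 barcodes per replicate, a 10^−6 pseudocount and pooled replicates.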

Binder | median log2 fold change
usp_38_diff_out_18_14_328 (protein) SAELREALLSNLETLTKEVKEVTERTLKIVDKLKGDPEAARSLLDTRIQALEGVIKYAEEVAKEAKAAGDKELEAAAEKLKKEAEKAKKELEEKKKALEA | -0.102
usp_38_diff_out_18_14_307 (protein) GEELAAAQLSNLNSLKTDVEKDTERVIKLLKKAKDDPERVKRIYERAKRNLAGVRTYATEVKEEAEKAGNAELVAAANDLLATIDDAEKKIEEEYKKVMA | -0.0463
usp_38_diff_out_18_14_299 (protein) SAELAEAKAANLKLLKTDVKEDTERVIKLLKKNKNDPERVKRIYDRAKRNLAGVRTYAEEVLEEAKAAGDAATAAAAQELLKTIDEEEKKIEEEYKKVMA | -0.444
usp_38_diff_out_18_14_296 (protein) SSELSEAERSVLELLKEEVKKDTERTIKLLEKVKDDPERVKRIVERAERNLAGVRAFAEEVKERAEKEGDEETVKAAEELLAEIDAARERIAAAREKVLA | -0.447
usp_38_diff_out_18_14_304 (protein) SEELAAALKSNLESLTKEVKEDTERVIKLLKKRKDDPEEVKRIYERAERNLAGVEAYAKEVKAEAEKAGDAETVAAAEALLKEVKEAREKVKKAYEEVMA | 0.296
usp_38_diff_out_18_14_315 (protein) SEELQEAELSSLKILKEDVVRDTERAIRLLEKSKDDPERVKRIYERRMRNLAGVREYAKEVLERAKKEGNEELLKAAEELLKTVDAAEERLEAKYKEVMA | 0.253
usp_38_diff_out_18_14_317 (protein) SEELSKALLSNLKTLTKEVEEDTKRLEKIVEALKDDPEAARSLLETRRQAYEGVAKYAKEVLKEAKEAGDEELAKAAEELLKAAEKALEEVEKRLKELEE | -0.378
usp_38_diff_out_18_14_297 (protein) SEELSEAEISNLELLKKEVEEDTERTIELLEKVKDDPERVKRIVERALRNLAGVEAYAKDVKERAEKEGNEKTVAAANELLATIEEARKRIEEKYKKVME | 0.335
usp_38_diff_out_18_14_306 (protein) SEELAEAERSNLESLKKDVKEYTERVIKLLEKAKDDPERVKRIYERAKRNLAGVEEYAKEVLKRAKEAGDEETVKAAEELLKTIEEARKKVEEAYEKVMK | -0.549
usp_38_diff_out_18_14_313 (protein) SEELREAEKSSLEILKKDVEEDTERKIKLLKKAKNDPERVKRIYERAMRDLEGVKKYAEEVLKRAEEEGDEETKKAAEELLKKVEEARERLEKAYKEVME | 0.328
usp_38_diff_out_18_14_303 (protein) GEELAKAELENLKQLKADVKAYTERVIRLLEAARDDPERVKRIYERAQRDLAGVETYAKEVKKEAEKRGDKELVKAAEELLKEVAAARERVEAAYRAVMA | -0.327
usp_38_diff_out_18_14_316 (protein) SEEEEEALLSAVEILKADVERDTDRKIRLLEKAKDDPELVERIYERALRDLAGVEAYAKEVEKEAKKNGNEKLLKAAKELLKTVAAARERLEAAYKEVMA | 0.00386
usp_38_diff_out_18_14_318 (protein) SEELIKQTLSNVKKLTEEVKKDTKRTLKILEKLKDDKESALSLIDTRIQALNGVIKYAEELKKEAEKLGNKELAEAAKELIKAAKEAKKELEKRKKALKE | -0.746
usp_38_diff_out_18_14_314 (protein) SEELEEAELSALKTLTADVEADTARKIELLEKAKDDPERVKRIYDRALRDLAGVRTYAEEVLKRAKERGNEELLAAAEALLATVDAAEARLTAKYEEVMK | 0.22
usp_38_diff_out_18_14_327 (protein) SEELKEALLSNLKLLKEEVKKDTERTLKILEKLKGDPESARSLIDTRIQALEGVIKYAEEVAKMAKEEGDEELKKAAEELKKEAEEAKKKLEEKRKELEK | -0.444
usp_38_diff_out_18_14_312 (protein) SEEEAEALLSSVEILTADVERDTARKIRLLEAAKDDPELVERIYERALRDLAGVEAYAEEVLAQAKAEGNAELEAAAQALLATVAAARARLEAAYAAVRA | 0.0395

Binder | median log2 fold change
usp_38_diff_out_18_14_323 (protein) SEELREATKSNLKTLTAEIKEWTARRLKVIEKLKDDPESATSLLDTAKQALQGVIKYAEEVKREAEEEGDEELKKAATETKKAAEDALKQLEAKEAKLKA | -0.403
usp_38_diff_out_18_14_308 (protein) AEELAAAKKSNLESLKEEVKKYTERVIELLKKAKDDPERVKRIYERAQRDLEGVRTYAEEVLKEAEAAGDEETKAAAKELLKEIDEAKKKVEKAYKEVMA | -0.392
usp_38_diff_out_18_14_326 (protein) SEELTEATLSNLKSLTEETKKTTERLKKIVEKLKDDKESALSLLDTRTQAFKGVLKYAEETEKEAKKAGNEELLAAAKELKEAAKKALEEIEKLKKELEE | -0.166
usp_38_diff_out_18_14_301 (protein) SEELAEALRSNLELLKEDVKEDTERVIRLLKKNKNDPERVKDIYERAKRNLAGVREYAEEVLEEAEEAGDEETAEAARELLETIEEERKKIEEEYKKVMA | -0.149
usp_38_diff_out_18_14_311 (protein) AEELAQAELDNLKSLTTAVTADTARVIRLLEQSKDDPERVKRIYERAKRNLAGVETYAQEVKARAEAAGDADLVAAADALLATVAAARAAIEAAYKAVMA | -0.0344
usp_38_diff_out_18_14_294 (protein) SSELSEAEVSALELLKKEVREDTERTIRLLEKVKDDPERVKRIVERRQRNLAGVRAYAEEVRRRAEELGDEETVAAANELLAEIDKAEKEVEEAVKRVEA | 0.136
usp_38_diff_out_18_14_324 (protein) SEELIKARISNLKSLTEEVKKVTARKLKVIDALKDDPESATALIDTQLQALEGVIKYAEEEKKEAEKLGNEELIKAAEELKKAAEEAKAELEKKRKELAA | 0.13
usp_38_diff_out_18_14_309 (protein) SAELAEAKKKNLEQLTTDVKEDTERVIRLLRKRRDDPEAVKRLYERAQRNLAGVRKYAEEVKKEAEKAGDKETVAAAEKLLKEVAEAEKRIEEEYARVMA | -0.138
usp_38_diff_out_18_14_293 (protein) DAELSAAERSALATLRTDVAADTARTIALLKRVKDDPERVDRVVERARRNLAGVRAFAEEVLREAEERGDEETVAAARELLAAIDAAEAAVAAAAAAVRA | -0.59
usp_38_diff_out_18_14_310 (protein) SEELAEAEKSNLEKLTKEVEEDTERVIRLLEKAKDDPERVKRIYERAKRNLAGVETYAKEILERAKKAGDEETKKAAEELLKKIAEARERIEKAYEEVMK | 0.384
usp_38_diff_out_18_14_300 (protein) SAELAEALKSNLEILKEDVKRYTERVIRLLRKNKDDPERVKRIYERAKRDLEGVRKFAEEVLKLAKEEGDEETAKAAEELLKTIEEEEKRIEEEYKRVMA | -0.852
usp_38_diff_out_18_14_325 (protein) DAELIAATLANLKSLTEETKKDTERLEKVVEKLKDDPESARSLLETRRQAYEGVKEYAEETKKEAEANGDKELAAAAQELKDAAEKALEKIDKLLKELEA | 0.134
usp_38_diff_out_18_14_302 (protein) AAELAAAKKSNLESLKKDVEEDTKRVIELLEKAKDDPERVKRIYENAKRNLAGVRKYAEEVKKEAEEAGDKETVAAAEELLKTIEEAEKKVEEAYKKVMA | 0.326
usp_38_diff_out_18_14_319 (protein) MEELIEAEKANLKSLTAEVERDTARRLAVVDALRDDPDAAQSLLDTAAQALQGVIAYAEEVAKRAEELGNEELKKAAEELKAAARAALARLEARRAELAA | 0.235
usp_38_diff_out_18_14_292 (protein) SEELSEAEKSVLETLKKDVREDTERTIRLLEKVKDDPERVKRVVERARRNLAGVRAYAEEVKERAEKRGDEETVKAAEELLKEVEKAEERIEKAEEEVLK | 0.0826
usp_38_diff_out_18_14_295 (protein) SEELSKAEISVLETLTKEVEADTDRTIALLEKVADDPERVKRIVERANRNLAGVRAYAEEVKERAEERGDEETVKKAEELLKKIDEAEARIAAAEAAVRA | 0.017
